Compound activity as filed in PubChem BioAssay.
IDE exosite FP – insulin-degrading enzyme (human) exo-site inhibition; purified IDE, FL-6b probe fluorescence polarization; stronger effect = lower value; P14735; z-score at 20 µM; 6.3% of 17,000 active; AID 1259349;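 active = z-score of -3 or lower, meaning strong loss of probe binding signal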;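 note: His-tagged human IDE residues 42-1019 made in E. coli with 30 nM FL-6b probe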
An asterisk follows results filed as active. The entries come from a sample that favours hits as a whole.

SMILES | IDE exosite FP
C/C=C/c1ccc([C@H]2[C@H]3CN(C(=O)Cc4cccnc4)CCCCN3[C@H]2CO)cc1 | 1.22
O=C(Cc1cccnc1)N1CCCCN2[C@@H](CO)[C@@H](c3ccc(/C=C/c4ccccc4)cc3)[C@@H]2C1 | -8.32*
COc1ccc(C#Cc2ccc([C@H]3[C@H](CO)N4CCCCN(C(=O)Cc5ccncc5)C[C@@H]34)cc2)cc1 | -1.35
CC(C)CC#Cc1ccc([C@@H]2[C@@H](CO)N3CCCCN(C(=O)Cc4ccccn4)C[C@@H]23)cc1 | 5.11
O=C(Cc1cccnc1)N1CCCCN2[C@@H](CO)[C@@H](c3ccc(C#CC4CCCC4)cc3)[C@@H]2C1 | 0.498
O=C(Cc1ccccn1)N1CCCCN2[C@H](CO)[C@@H](c3ccc(-c4ccc(F)cc4)cc3)[C@H]2C1 | 4.41
COc1ccc(C#Cc2ccc([C@H]3[C@@H](CO)N4CCCCN(C(=O)Cc5cccnc5)C[C@@H]34)cc2)cc1 | -2.34
CC=Cc1ccc2n(c1=O)C[C@@H]1[C@@H](CO)[C@H](C(=O)OC)[C@H]2N1S(=O)(=O)c1ccccc1C (mixture of isomers) | -0.0537
O=C(Cc1ccccn1)N1CCCCN2[C@@H](CO)[C@H](c3ccc(C#Cc4ccccc4)cc3)[C@@H]2C1 | -7.32*
O=C(Cc1ccncc1)N1CCCCN2[C@H](C1)[C@H](c1ccc(C#CC3(O)CCCC3)cc1)[C@@H]2CO | 4.4
O=C(Cc1cccnc1)N1CCCCN2[C@H](C1)[C@@H](c1ccc(/C=C/c3ccccc3)cc1)[C@@H]2CO | -9.17*
O=C(Cc1ccccn1)N1CCCCN2[C@H](CO)[C@@H](c3ccc(-c4ccccc4)cc3)[C@H]2C1 | -0.0967
O=C(Cc1ccccn1)N1CCCCN2[C@H](C1)[C@H](c1ccc(-c3ccccc3)cc1)[C@@H]2CO | -2.35
COCC#Cc1ccc([C@@H]2[C@@H](CO)N3CCCCN(C(=O)Cc4ccccn4)C[C@@H]23)cc1 | -0.263
O=C(Cc1ccccn1)N1CCCCN2[C@H](C1)[C@@H](c1ccc(-c3ccccc3F)cc1)[C@@H]2CO | -4.48*
COC(=O)[C@@H]1[C@@H](CO)[C@@H]2Cn3c(ccc(-c4cccc(F)c4)c3=O)[C@H]1N2Cc1ccncc1 | -0.193
CN(C)CC#Cc1ccc([C@@H]2[C@H]3CN(C(=O)Cc4ccccn4)CCCCN3[C@H]2CO)cc1 | 0.567
